This passage reports inhibition results from ChEMBL document CHEMBL5606458, “ASAP - ZIKV NS2B-NS3 protease fluorescence single point” (2024).

For the test, the target named is Nonstructural protein 3 (Zika virus) (UniProt A0A024AXB9).

Structures are written as SMILES. About 160 (5.9%) of roughly 2,700 compounds showed an effect of 50% or more. The sample holds strong results, similar compounds and a random draw of the others, so the mix is not that of the screen.

Nonstructural protein 3 (Zika virus), sequence (A0A024AXB9 as listed by the source): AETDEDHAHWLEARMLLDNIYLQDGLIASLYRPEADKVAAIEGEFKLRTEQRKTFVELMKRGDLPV

For `CCn1ccnc(N(C)[C@@H](CO)Cc2c[nH]c3ccccc23)c1=O`, the inhibition (commonly the drop in the measured response relative to a control, in per cent) by setting is: (PRVABC59, Concentration 49.5 uM, Number of replicates 2.0, Standard deviation 1.5047267855359387 %) 5.63%; (PRVABC59, Concentration 99.01 uM, Number of replicates 2.0, Standard deviation 0.8040526249565179 %) 13%; (PRVABC59, Concentration 198.0 uM, Number of replicates 2.0, Standard deviation 1.5605190977207197 %) 25.3%.
`c1cnc2c(C3CCN(Cc4c[nH]c5ncccc45)CC3)c[nH]c2c1`: the inhibition (PRVABC59, Concentration 49.5 uM, Number of replicates 2.0, Standard deviation 1.618110911749522 %) amounted to 7.76%; the inhibition (PRVABC59, Concentration 99.01 uM, Number of replicates 2.0, Standard deviation 1.5506891039488269 %) came to 16.5%; the inhibition (PRVABC59, Concentration 198.0 uM, Number of replicates 2.0, Standard deviation 1.1046722712184134 %) was 29.8%.
`c1cc(CN2CCC(c3c[nH]c4ncccc34)CC2)c2[nH]ccc2c1`: the inhibition was found to be 22.9% (PRVABC59, Concentration 49.5 uM, Number of replicates 2.0, Standard deviation 0.810920201040277 %); 30.1% (PRVABC59, Concentration 99.01 uM, Number of replicates 2.0, Standard deviation 0.8653267248460199 %); 32% (PRVABC59, Concentration 198.0 uM, Number of replicates 2.0, Standard deviation 1.207313671508752 %).
Take `C[C@@H](CO)N1CC[C@H](c2c[nH]c3ccccc23)C1`: the inhibition (PRVABC59, Concentration 49.5 uM, Number of replicates 2.0, Standard deviation 2.959092091051968 %) is -1.43%; the inhibition (PRVABC59, Concentration 99.01 uM, Number of replicates 2.0, Standard deviation 1.9403190167556676 %) was determined as 0.816%; the inhibition (PRVABC59, Concentration 198.0 uM, Number of replicates 2.0, Standard deviation 2.4285693519175138 %) came out at 5.47%.
On to `C[C@@H](Cc1c[nH]c2ccccc12)N1CC[C@H](n2ncc3ccccc32)C1`, for which the inhibition runs as follows: (PRVABC59, Concentration 49.5 uM, Number of replicates 2.0, Standard deviation 0.39220306220212786 %) 9.38%; (PRVABC59, Concentration 99.01 uM, Number of replicates 2.0, Standard deviation 0.9766631885715499 %) 10.3%; (PRVABC59, Concentration 198.0 uM, Number of replicates 2.0, Standard deviation 1.7687599327172854 %) 8.18%.
As for `c1ccc2c(CN3CCC(c4c[nH]c5cccnc45)CC3)c[nH]c2c1`, the inhibition by setting is: (PRVABC59, Concentration 49.5 uM, Number of replicates 2.0, Standard deviation 1.80837898184189 %) 63.8%; (PRVABC59, Concentration 99.01 uM, Number of replicates 2.0, Standard deviation 1.3316731742493602 %) 74.9%; (PRVABC59, Concentration 198.0 uM, Number of replicates 2.0, Standard deviation 0.976733320927472 %) 81.5%.
Regarding `c1ccc2c(CN3CCC(c4c[nH]c5ncccc45)CC3)c[nH]c2c1`, the inhibition was found to be 58.2% (PRVABC59, Concentration 49.5 uM, Number of replicates 2.0, Standard deviation 1.5803867849339672 %); 72.5% (PRVABC59, Concentration 99.01 uM, Number of replicates 2.0, Standard deviation 1.538935865185685 %); 82.3% (PRVABC59, Concentration 198.0 uM, Number of replicates 2.0, Standard deviation 1.43011742277759 %).
As to `C[C@@H](Cc1c[nH]c2ccccc12)N1CC[C@H](c2c[nH]c3ccccc23)C1`, the inhibition (PRVABC59, Concentration 49.5 uM, Number of replicates 2.0, Standard deviation 2.440376707234144 %) worked out at 29.4%; the inhibition (PRVABC59, Concentration 99.01 uM, Number of replicates 2.0, Standard deviation 1.7661943697547304 %) amounted to 46%; the inhibition (PRVABC59, Concentration 198.0 uM, Number of replicates 2.0, Standard deviation 0.6921254310022592 %) worked out at 60.4%.
Take `N#C[C@H]1CCCN(Cc2c[nH]c3ccccc23)C1`: the inhibition came to 3.62% (PRVABC59, Concentration 49.5 uM, Number of replicates 2.0, Standard deviation 3.0443309311516127 %); 5.66% (PRVABC59, Concentration 99.01 uM, Number of replicates 2.0, Standard deviation 5.606340240027709 %); 8.81% (PRVABC59, Concentration 198.0 uM, Number of replicates 2.0, Standard deviation 2.4427254668079588 %).
Take `O[C@H]1CCCN(Cc2c[nH]c3ccccc23)C1`: the inhibition (PRVABC59, Concentration 49.5 uM, Number of replicates 2.0, Standard deviation 18.69396289412785 %) amounted to 21%; the inhibition (PRVABC59, Concentration 99.01 uM, Number of replicates 2.0, Standard deviation 0.9286103864725214 %) is 13.9%; the inhibition (PRVABC59, Concentration 198.0 uM, Number of replicates 2.0, Standard deviation 2.4132961769541357 %) is 24.7%.
For `O[C@@H]1CN(Cc2c[nH]c3ccccc23)CC[C@@H]1c1ccccc1`, the inhibition (PRVABC59, Concentration 49.5 uM, Number of replicates 2.0, Standard deviation 0.3811882362248968 %) is 52.4%; the inhibition (PRVABC59, Concentration 99.01 uM, Number of replicates 2.0, Standard deviation 0.3137721603955992 %) stood at 68%; the inhibition (PRVABC59, Concentration 198.0 uM, Number of replicates 2.0, Standard deviation 0.1218792449994391 %) turned out to be 78.3%.
Consider `O=C1NCc2ccccc2C12CCN(CCn1cc(-c3ccccc3)cn1)CC2`, for which the inhibition is -1.24% (PRVABC59, Concentration 49.5 uM, Number of replicates 2.0, Standard deviation 2.8974171324862783 %); 2.72% (PRVABC59, Concentration 99.01 uM, Number of replicates 2.0, Standard deviation 3.3976160570541145 %); 8.7% (PRVABC59, Concentration 198.0 uM, Number of replicates 2.0, Standard deviation 1.9883423160607387 %).
Regarding `CCn1ccnc(N2CC[C@H](c3ccncc3)C2)c1=O`, the inhibition was 15.5% (PRVABC59, Concentration 50.0 uM, Number of replicates 2.0, Standard deviation 13.086126440978003 %); 11.2% (PRVABC59, Concentration 100.0 uM, Number of replicates 2.0, Standard deviation 1.9353273126054316 %); 19% (PRVABC59, Concentration 200.0 uM, Number of replicates 2.0, Standard deviation 4.176368308171179 %).
